Key:
Assay in all cases: PBM binding z-score (relative to random genomic background probes); higher = stronger binding; sequences stand for … in GC…GCGATTGACAGCGTAGAATGAAGG
[1] = system: RARb homodimer (NR concentration 270 nM)
How it was run: (§1)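 Binding z-scores take random background probes as their reference. They come from custom Agilent 4×180K protein-binding microarrays incubated 1 h with ligand-free nuclear receptor dimers, with antibodies against each partner (one per run) detecting binding. Scanned fluorescence was regression-normalized.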

[2] = system: RARg:RXRa (NR concentration 270 nM, RXRa partner concentration 90 nM)
How it was run: as §1

[3] = system: RARg homodimer (NR concentration 270 nM)
How it was run: as §1

[4] = system: RXRa DBDmut IVT, anti-RXR (DBD mutation: RXRa K156A/R161A, NR concentration 90 nM)
How it was run: as §1

[5] = system: RXRa homodimer (NR concentration 180 nM)
How it was run: as §1

[6] = system: THRa:RXRa (NR concentration 90 nM, RXRa partner concentration 90 nM)
How it was run: as §1

[7] = system: THRa homodimer (NR concentration 90 nM)
How it was run: as §1

[8] = system: VDR homodimer (NR concentration 270 nM)
How it was run: as §1

Sequence | PBM binding z-score [1] | PBM binding z-score [2] | PBM binding z-score [3] | PBM binding z-score [4] | PBM binding z-score [5] | PBM binding z-score [6] | PBM binding z-score [7] | PBM binding z-score [8]
CCAGACAGGTGGGAAGGTAACTCAGCCTCGATTA | 0.465 | -0.192 | -0.24 | -0.499 | -0.186 | -0.392 | 0.393 | -0.38
ACTAGCAGGCCAAGTTTGGGTAACTCAAACAAAG | -0.346 | -0.166 | 0.104 | -0.417 | -0.603 | 0.525 | -0.513 | -0.292
ATCTCTAGGTAAGACCCAGTTCAGTGAAGAACGC | 0.62 | 0.282 | 0.0331 | 0.175 | 0.283 | 0.738 | 0.878 | 1.3
GATACAGGGTAAGCTAGAGGCCAGAGTATGGAAA | 0.413 | 0.988 | 0.547 | -0.967 | 0.303 | 0.219 | -0.653 | -0.382
TATCCTAGGTCATTGGGCCAGTATAGTACGCATC | 3.29 | 4.22 | 4.55 | 2.33 | 3.37 | 3.25 | 1.52 | 1.65
TTACCAAGGTGAAGGTCGTTGTTCCCTCTGTAGA | 2.09 | 1.36 | 1.24 | 0.33 | 1.49 | 2.4 | 1.18 | 1.11
CCTAGGAGGACAACAGGAGGTCAGAGCTGCCAGA | 3.64 | 3.49 | 3.47 | 0.503 | 2.25 | 2.82 | 1.1 | 1.4
GCGACGGGGGCAAAGCAGGTTACCATAAGGTTGG | 2.24 | 3.47 | 3.11 | 2.62 | 2.73 | 4.56 | 1.23 | 2.8
CCGAGTAGGTTATGGGGCATACAGGCAACGGTGA | 0.844 | 0.575 | 0.725 | -0.471 | 0.691 | 0.28 | -0.0646 | 0.0894
TCGAGTAGGTTCCCAATGGGGCATTCAGCTTTCT | -0.191 | -0.766 | -0.954 | 0.269 | -0.493 | -0.435 | -0.628 | -1.15
TCGAGTAGGTTACCAATAGGGCATTCAGCTTTCT | 0.965 | 1.78 | 0.593 | 0.262 | 0.749 | 0.215 | -0.961 | -0.368
AGAATGAGGTTATTAAAATCAGGGAATTGCGGTC | 0.836 | 0.827 | 0.788 | 1.46 | 1.43 | 1.89 | 0.676 | 0.874
TCAGACAGGTGAAGGTAACTCATGTACGCAGTCG | 0.741 | 0.76 | 0.656 | 1.32 | 1.02 | 0.677 | 0.193 | 0.0395
ACAGACAGGTGAGTGTAGGTAACTCAGCTGGACG | -0.178 | 0.259 | 0.401 | -0.328 | 0.232 | 1.33 | -0.572 | -0.361
ACTAGTTGGTCAGCTTAGGTCACACACAATTCGG | 3.68 | 2.59 | 3.19 | 0.83 | 1.69 | 4.33 | 3.55 | 0.863
ATCTCTAGGTAAAGTTCAATGAAAGATCGATAGA | 2.76 | 2.7 | 2.91 | 1.75 | 2.27 | 1.57 | 0.271 | 2.82
AGAATTAGGTTATACGTAGATCAGGGAAGAAAGT | 0.51 | 0.538 | 0.552 | 0.428 | 0.592 | 0.759 | 0.539 | 0.454
CCTACTGGGCCCAAAAGGTCATTGATGCCGATAA | 4.35 | 4.87 | 4.11 | -0.121 | 5.65 | 3.15 | 0.687 | 1.84
TAGCCTAGATCAGATCGGGCCAGTATACGCTATA | -1.29 | -0.519 | -0.508 | -1.09 | -0.577 | 0.52 | -1.58 | -1.04

Sequence | PBM binding z-score [1] | PBM binding z-score [2] | PBM binding z-score [3] | PBM binding z-score [4] | PBM binding z-score [5] | PBM binding z-score [6] | PBM binding z-score [7] | PBM binding z-score [8]
CCTTACGGGTCACGAGTTTATAGCACGACGAGCG | 3.38 | 5.62 | 5.24 | 2.39 | 5.78 | 2.82 | 0.451 | 4.44
TAGCCTAGGTCAGATCGCGCCAGTATACGCTATA | 1.68 | 2.64 | 3.2 | -0.216 | 1.22 | 1.61 | 0.165 | -0.0657
CCTAGTTGGTCAGGGTCACACACGCTATAGGTAC | 3.88 | 4.11 | 3.38 | 1.6 | 4.93 | 3.63 | 2.49 | 2.69
TTAGCAAGGTGAAAGGTCGTTGATGCACGCCTTG | 2.23 | 4.16 | 1.75 | 0.67 | 5.52 | 3.02 | 0.254 | 1.18
ATCTCTAAGTAAAGATAGTTCAGTGAATGCAAAT | 0.667 | 0.945 | 0.889 | 0.232 | 0.538 | 0.429 | -0.328 | 0.578
GCTAGCAGGCCATTTGGGTCTCTCAATGACGGGC | -0.614 | -0.279 | -0.301 | -0.264 | -0.294 | 0.0257 | -0.703 | -0.774
CGTCAAAGTTCAACTAAGGTAACGTTAAGCACGC | 4.42 | 6.02 | 6.57 | 4.55 | 5.24 | 5.42 | 2.19 | 4.26
TCATATAGGTAAATGCTACGTGAAAGTCCGATCT | -0.0537 | 0.346 | 0.292 | 1.58 | 0.839 | -0.0231 | 0.0102 | 0.41
CCAGACAGGTGAAAGGTAAGTCAGTCTGGTACGC | 0.843 | 1.2 | 0.478 | 0.066 | 1.68 | 0.828 | 0.0448 | 0.0335
TCTCGGAGGACACGAAGGTCAGAGCATTCCAGAG | 3.61 | 3.22 | 4.02 | 0.583 | 1.97 | 2.87 | 0.91 | 1.04
CCTTACTGGTCACTGACAGGTTATAGCATTTGGA | 1.55 | 1.76 | 1.32 | 0.856 | 0.874 | 0.492 | 0.796 | 0.63
CGAACAAGGTCAGAACAGGACAGTGAAGGATGAT | 3.28 | 4.38 | 4.86 | 2.29 | 3.5 | 4.28 | 1.11 | 1.14
CCTCGCAGGACAGAAGGTCAGAGCTGTCCGCTTT | 3.34 | 2.74 | 2.61 | 0.371 | 1.74 | 1.58 | 0.0874 | 0.0556
ACTAGCAGGCCAAGTTTGGTTCACTCAAACAAAG | 0.338 | 0.163 | 0.218 | 0.0733 | -0.193 | 0.405 | -0.294 | 0.338
TCTTGTAGATCAATAGAGGTTAAGAAGGTGCGCT | 1.27 | 0.969 | 0.482 | 0.518 | 1.33 | 2.37 | -0.695 | 0.298
TAGCCTAGGTCAGATCGTGCCAGTATACGCTATA | 2.22 | 2.83 | 3.28 | -0.193 | 1.33 | 2.46 | 0.0586 | -0.325
TCGAGTAGGTTCGGGGCATTCAGAATGGCGTCGA | -0.0297 | -0.387 | -0.609 | 0.913 | -0.159 | 0.428 | -0.274 | 1.09
TCTTGTAGATCAAGCAGGTAAAGAAAGCCTGAGT | -0.462 | -0.262 | -0.32 | 0.476 | -0.157 | 0.095 | -0.499 | -0.555
ACTCGGAGGACAAGGGTCAGAGCTACGCCAGTGA | 3.36 | 3.88 | 3.19 | 0.24 | 2.82 | 2.28 | 0.361 | 1.05

Sequence | PBM binding z-score [1] | PBM binding z-score [2] | PBM binding z-score [3] | PBM binding z-score [4] | PBM binding z-score [5] | PBM binding z-score [6] | PBM binding z-score [7] | PBM binding z-score [8]
ATCGAAAGGTCGACGAGGTGTGTATACACCGTTT | 2.54 | 4.07 | 3.97 | 1.18 | 4.14 | 2.22 | -0.542 | 0.527
CATACAGGGTCAGCTAGGCCACAGTAGGGACGGC | 3.58 | 4.56 | 4.98 | 1.69 | 4.55 | 3.28 | 1.02 | 1.89
ATCTCTAGCTAACAAGTTCAGTGAAAGAGAGGAC | 1.31 | 0.734 | 0.987 | 0.511 | 0.529 | 1 | 0.651 | 2.47
ATCTCTAGGTAACCAAGCTCAGTGAATGCCGAAC | -0.00643 | 0.122 | -0.0382 | -0.17 | -0.107 | 0.646 | 0.537 | 0.149
ATCTCTAAGTAAAGTTCAGTGAAAGATCGATAGA | 2.32 | 1.98 | 2.42 | 1.71 | 1.26 | 0.85 | -0.131 | 2.32
ACTCGGAGGAGAAAGGTCAGAGCTACGCCAGTGA | 4.21 | 4.22 | 4.04 | 0.158 | 4 | 2.36 | -0.0607 | 0.437
TCATATAGGTATAGGTGAAAGTCGAACGATATGA | 0.405 | 0.646 | 0.511 | 0.538 | 1.13 | 0.242 | -0.544 | -0.127
CCTAGTTGGTCAAGGTCACACTCGCTATAGGTAC | 4.05 | 4.19 | 4.5 | 2.44 | 3.96 | 3.92 | 4.03 | 3.42
CCTAGTTTGTCAAGGTCACACACGCTATAGGTAC | 4.5 | 4.51 | 4.58 | 2.88 | 4.73 | 4.32 | 4.77 | 4.93
ATCTCTAGGGAAGACTCAGTTCAGTGAAGAACGC | 0.462 | -0.132 | -0.0509 | 0.532 | -0.129 | 0.262 | 0.318 | 1.38
ACCGACAGGTGATGAAGGTAACTCAGGCTATCAT | 0.0533 | 0.16 | 0.23 | -0.271 | 0.299 | 0.649 | -0.149 | -0.217
GCTATTAGTAGAAAGGGCAACCGAATGATTCTCG | 1.83 | 0.904 | 1.32 | 0.538 | 0.634 | 0.234 | -0.401 | -0.301
CCAGACAGTTGAGAAGGTAACTCAGCCTCGATTA | 0.381 | 0.25 | 0.293 | 0.456 | 0.203 | 0.25 | 0.485 | 0.252
AAAACAGGGTCACTAGGCCAGAGTAGGTACGAAT | 3.35 | 5.4 | 4.84 | 2.95 | 5.7 | 3.48 | 1.18 | 2.76
TCTATTAGTTGAAGGGCCACCGACGAGTCCGTTT | 0.971 | 0.277 | 0.128 | 1.69 | 0.47 | 0.074 | 0.396 | 1.35
AGAATGAGCTTATACGTAGATCAGGGAAGAAAGT | -0.75 | -0.102 | -0.0616 | -0.769 | -0.13 | -0.46 | -0.669 | -0.447
ATCTCTAGGTAAAAGTTCAGAGAATCCCGAGGAT | 2.16 | 2.02 | 1.97 | 0.853 | 1.87 | 1.24 | -0.00417 | 1.91
CGTCCATGGTCAATGCTAGGTCAGTGAAAGCATT | 2.59 | 2.58 | 1.9 | 0.0994 | 0.519 | 1.9 | 0.665 | -0.0955
CCGAGTAGGTTATGGTGCATTCAGGCAACGGTGA | 1.06 | 0.337 | 0.381 | 0.527 | 0.5 | 0.6 | 0.468 | 0.619

Reference: the supplement of paper PMC6555819
